Measurements published in PubChem BioAssay (NCATS).
Records with an inconclusive call do not appear. Where a call stands in place of a potency, no number is given. The source made the active and inactive calls. Unless noted, the call rests on the fitted dose curve; in most records, active means well fitted curve in the direction sought with a large enough effect; inconclusive means small, poorly fitted or top-dose-only effect, or another doubt; inactive means no such curve, though single readings can be large; an effect the other way counts as inactive or inconclusive.

Legend:
[1] = molecular target: Beta-2 adrenergic receptor (Homo sapiens) (UniProt P07550); assay: qHTS validation assay of beta-arrestin-biased ligands of beta2-adrenergic receptor (AID 485366)
Sequence of Beta-2 adrenergic receptor (Homo sapiens) (P07550 whole entry, looked up): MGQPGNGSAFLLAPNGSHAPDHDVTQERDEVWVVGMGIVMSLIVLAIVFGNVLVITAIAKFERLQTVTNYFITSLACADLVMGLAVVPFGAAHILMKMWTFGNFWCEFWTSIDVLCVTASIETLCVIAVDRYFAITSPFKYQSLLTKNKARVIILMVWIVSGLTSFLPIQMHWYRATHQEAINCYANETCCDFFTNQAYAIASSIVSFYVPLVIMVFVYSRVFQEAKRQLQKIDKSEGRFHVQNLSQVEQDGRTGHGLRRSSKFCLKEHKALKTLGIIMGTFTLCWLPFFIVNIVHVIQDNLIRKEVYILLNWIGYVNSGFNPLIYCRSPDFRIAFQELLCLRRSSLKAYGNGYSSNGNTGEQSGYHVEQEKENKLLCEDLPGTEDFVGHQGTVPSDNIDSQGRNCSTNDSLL
Outline: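 Tango cells expressing recombinant beta2-AR and beta-arrestin with tTA-driven luciferase, in DMEM with 1% FBS. Compounds were titrated up to 46 microM for 18 hr at 37 degrees C. Luminescence was read 15 min after substrate; curves were fitted and class-assigned.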

[2] = molecular target: Thioredoxin reductase 1, cytoplasmic (Rattus norvegicus) (UniProt O89049); assay: qHTS Assay for Substrates of Mammalian Selenoprotein Thioredoxin Reductase 1 (TrxR1) (AID 488772);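 further: NADPH fluorescence in the first read after selenite addition and not the 8 min delta; series mostly up to about 57 µM; a drop in NADPH fluorescence below the no-compound background marks a TrxR1 substrate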
Sequence of Thioredoxin reductase 1, cytoplasmic (Rattus norvegicus) (O89049 whole entry, looked up): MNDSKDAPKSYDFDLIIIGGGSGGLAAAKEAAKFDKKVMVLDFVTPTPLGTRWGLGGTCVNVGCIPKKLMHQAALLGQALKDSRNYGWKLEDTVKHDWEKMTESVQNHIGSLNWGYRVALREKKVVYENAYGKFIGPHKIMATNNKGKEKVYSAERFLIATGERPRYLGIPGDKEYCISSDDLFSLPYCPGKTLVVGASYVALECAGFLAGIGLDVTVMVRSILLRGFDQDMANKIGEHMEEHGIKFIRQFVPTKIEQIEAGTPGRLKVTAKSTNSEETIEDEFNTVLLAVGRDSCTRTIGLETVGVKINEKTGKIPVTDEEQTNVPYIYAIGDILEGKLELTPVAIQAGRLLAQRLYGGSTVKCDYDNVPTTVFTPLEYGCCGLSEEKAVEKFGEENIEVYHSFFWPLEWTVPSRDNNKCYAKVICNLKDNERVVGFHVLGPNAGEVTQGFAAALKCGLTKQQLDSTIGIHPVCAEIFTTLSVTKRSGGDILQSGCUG
Outline: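 Quantitative HTS in Tris-HCl buffer at pH 7.5 with EDTA and Tween-20, using rat TrxR1, 400 uM NADPH and 400 uM selenite (final). A fall in initial NADPH fluorescence relative to background marked substrate behaviour.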

[3] = molecular target: Flap endonuclease 1 (Homo sapiens) (UniProt P39748); assay: qHTS Validation Assay for the Inhibitors of Human Flap endonuclease 1 (FEN1) (AID 488816)
Sequence of Flap endonuclease 1 (Homo sapiens) (P39748 whole entry, looked up): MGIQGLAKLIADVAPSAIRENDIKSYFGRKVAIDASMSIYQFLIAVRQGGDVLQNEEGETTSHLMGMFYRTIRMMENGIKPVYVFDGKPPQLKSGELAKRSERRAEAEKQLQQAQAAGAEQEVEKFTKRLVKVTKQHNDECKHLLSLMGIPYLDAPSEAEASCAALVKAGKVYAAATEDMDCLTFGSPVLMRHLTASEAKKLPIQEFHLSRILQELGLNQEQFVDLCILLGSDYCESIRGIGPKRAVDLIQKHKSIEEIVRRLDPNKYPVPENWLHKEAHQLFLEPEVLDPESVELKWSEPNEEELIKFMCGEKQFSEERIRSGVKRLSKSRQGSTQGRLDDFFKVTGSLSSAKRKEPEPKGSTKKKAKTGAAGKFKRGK
Outline: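 Readings taken at 0 and 15 min after starting the reaction with 50 nM (final) substrate supplied the signal. Compounds had first sat with 10 nM FEN1 reagent for 15 min at room temperature. Values come from Hill-equation concentration-response fits.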

[4] = molecular target: M-phase phosphoprotein 8 (Homo sapiens) (UniProt Q99549); assay: qHTS Validation Assay for Inhibitors for MPP8 Chromodomain Interactions with Methylated Histone Tails (AID 488949); further: nearly all actives have a fitted effect of over 55% in size; further: potency means the concentration at half of the fitted maximal effect
Outline: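 Chemiluminescent proximity assay: histidine-tag capture via nickel acceptor beads, biotin peptide via streptavidin donor beads. Protein and peptide each at 50 nM, pH 7.4, with 30 min incubations at room temperature for complex formation, compound exposure and bead binding.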

[5] = molecular target: Methanococcus maripaludis chaperonin (MmCpn) (UniProt Q6LX38); assay: High-Throughput Screening for Modulators of Cytosolic Chaperonin Activity: MmCpn Primary Screen (AID 488978)
Outline: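 HTRF readout (320 nm excitation, 590/665 nm emission) of ADP generated by 50 nM MmCpn hydrolysing 30 uM ATP during 10 min at 37C; compound preincubated 5 min RT.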

[6] = molecular target: Transient receptor potential cation channel subfamily V member 1 (Homo sapiens) (UniProt Q8NER1); assay: HTS Assay for Compounds that Act as Enhancers of the Vanilloid Receptor 1 (AID 488979)
Sequence of Transient receptor potential cation channel subfamily V member 1 (Homo sapiens) (Q8NER1 whole entry, looked up): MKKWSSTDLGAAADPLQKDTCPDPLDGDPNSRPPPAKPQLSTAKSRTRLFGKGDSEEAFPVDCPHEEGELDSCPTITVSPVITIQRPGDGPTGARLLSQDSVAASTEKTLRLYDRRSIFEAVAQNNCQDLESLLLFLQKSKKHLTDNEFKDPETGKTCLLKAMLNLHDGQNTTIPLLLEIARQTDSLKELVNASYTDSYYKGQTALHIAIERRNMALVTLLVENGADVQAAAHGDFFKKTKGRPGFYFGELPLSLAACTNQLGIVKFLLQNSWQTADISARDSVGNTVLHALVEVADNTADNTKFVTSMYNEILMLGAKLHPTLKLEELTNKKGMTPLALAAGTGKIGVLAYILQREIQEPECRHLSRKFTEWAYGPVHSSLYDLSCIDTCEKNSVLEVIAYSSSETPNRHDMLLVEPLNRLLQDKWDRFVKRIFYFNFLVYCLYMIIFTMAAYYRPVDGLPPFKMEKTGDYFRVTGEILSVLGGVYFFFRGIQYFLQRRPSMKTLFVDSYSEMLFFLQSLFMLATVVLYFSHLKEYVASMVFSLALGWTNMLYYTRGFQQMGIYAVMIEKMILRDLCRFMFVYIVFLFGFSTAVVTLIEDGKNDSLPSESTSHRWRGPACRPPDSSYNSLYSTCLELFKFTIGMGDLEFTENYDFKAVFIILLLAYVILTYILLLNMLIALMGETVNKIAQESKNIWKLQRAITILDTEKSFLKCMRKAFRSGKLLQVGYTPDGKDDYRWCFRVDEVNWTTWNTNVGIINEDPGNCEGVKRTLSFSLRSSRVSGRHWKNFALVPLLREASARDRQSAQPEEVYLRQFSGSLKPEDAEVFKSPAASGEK
Outline: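 Calcium influx kinetics via Fluo-8 (480/520 nm) in TRPV1-expressing cells, 2000/well cultured overnight at 35.5C. Compound-alone read 3 min (agonist phase), followed by EC20 capsaicin challenge for 2 min (enhancer phase).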

[7] = molecular target: D(1A) dopamine receptor (Homo sapiens) (UniProt P21728); assay: HTS Assay for Allosteric Agonists of the Human D1 Dopamine Receptor: Primary Screen for Agonists (AID 488981); further: potency means the concentration at half of the fitted maximal effect
Outline: (§1)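 Calcium flux in an inducible, force-coupled HEK293 Trex D1 line (overnight at 30 C): agonist mode is the 180 s kinetic read after compound; potentiator mode is the following 180 s read after dopamine at EC20.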

[8] = molecular target: D(1A) dopamine receptor (Homo sapiens) (UniProt P21728); assay: HTS Assay for Allosteric Agonists of the Human D1 Dopamine Receptor: Primary Screen for Potentiators (AID 488982)
Outline: as §1

[9] = molecular target: D(1A) dopamine receptor (Homo sapiens) (UniProt P21728); assay: HTS Assay for Allosteric Agonists of the Human D1 Dopamine Receptor: Primary Screen for Antagonists (AID 488983);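 further: calcium flux response to an EC80 dopamine challenge measured with no-wash dye; nearly all actives have a fitted effect of over 65% in size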
Outline: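 Tetracycline-induced HEK293 T-REx D1 line, force-coupled to calcium flux, read with no-wash calcium dye. Compound added after 10 s baseline, read 180 s for agonism, then EC80 dopamine added and read a further 180 s.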

[10] = Validation screen for small molecules that induce genotoxicity in human embryonic kidney (HEK293T) cells expressing luciferase-tagged ELG1 (AID 493106)
Outline: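 HEK293T cells expressing luciferase-tagged ELG1, 2,000 cells/well, exposed to compound 16 hr at 37 °C, 5% CO2. Luciferase read after ONE-Glo, 30 min at room temperature; increased signal indicates genetic stress.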

[11] = molecular target: ATPase family AAA domain-containing protein 5 (Homo sapiens) (UniProt Q96QE3); assay: Validation screen for small molecules that inhibit ELG1-dependent DNA repair in human embryonic kidney (HEK293T) cells expressing luciferase-tagged ELG1 (AID 493107);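 further: cells co-treated with the DNA-damaging agent 5-fluorouridine alongside compound; series mostly up to about 46 µM; inhibitors lower the ELG1-luciferase luminescence signal; nearly all actives have a fitted effect of over 70% in size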
Sequence of ATPase family AAA domain-containing protein 5 (Homo sapiens) (Q96QE3 whole entry, looked up, the tested form may be a part): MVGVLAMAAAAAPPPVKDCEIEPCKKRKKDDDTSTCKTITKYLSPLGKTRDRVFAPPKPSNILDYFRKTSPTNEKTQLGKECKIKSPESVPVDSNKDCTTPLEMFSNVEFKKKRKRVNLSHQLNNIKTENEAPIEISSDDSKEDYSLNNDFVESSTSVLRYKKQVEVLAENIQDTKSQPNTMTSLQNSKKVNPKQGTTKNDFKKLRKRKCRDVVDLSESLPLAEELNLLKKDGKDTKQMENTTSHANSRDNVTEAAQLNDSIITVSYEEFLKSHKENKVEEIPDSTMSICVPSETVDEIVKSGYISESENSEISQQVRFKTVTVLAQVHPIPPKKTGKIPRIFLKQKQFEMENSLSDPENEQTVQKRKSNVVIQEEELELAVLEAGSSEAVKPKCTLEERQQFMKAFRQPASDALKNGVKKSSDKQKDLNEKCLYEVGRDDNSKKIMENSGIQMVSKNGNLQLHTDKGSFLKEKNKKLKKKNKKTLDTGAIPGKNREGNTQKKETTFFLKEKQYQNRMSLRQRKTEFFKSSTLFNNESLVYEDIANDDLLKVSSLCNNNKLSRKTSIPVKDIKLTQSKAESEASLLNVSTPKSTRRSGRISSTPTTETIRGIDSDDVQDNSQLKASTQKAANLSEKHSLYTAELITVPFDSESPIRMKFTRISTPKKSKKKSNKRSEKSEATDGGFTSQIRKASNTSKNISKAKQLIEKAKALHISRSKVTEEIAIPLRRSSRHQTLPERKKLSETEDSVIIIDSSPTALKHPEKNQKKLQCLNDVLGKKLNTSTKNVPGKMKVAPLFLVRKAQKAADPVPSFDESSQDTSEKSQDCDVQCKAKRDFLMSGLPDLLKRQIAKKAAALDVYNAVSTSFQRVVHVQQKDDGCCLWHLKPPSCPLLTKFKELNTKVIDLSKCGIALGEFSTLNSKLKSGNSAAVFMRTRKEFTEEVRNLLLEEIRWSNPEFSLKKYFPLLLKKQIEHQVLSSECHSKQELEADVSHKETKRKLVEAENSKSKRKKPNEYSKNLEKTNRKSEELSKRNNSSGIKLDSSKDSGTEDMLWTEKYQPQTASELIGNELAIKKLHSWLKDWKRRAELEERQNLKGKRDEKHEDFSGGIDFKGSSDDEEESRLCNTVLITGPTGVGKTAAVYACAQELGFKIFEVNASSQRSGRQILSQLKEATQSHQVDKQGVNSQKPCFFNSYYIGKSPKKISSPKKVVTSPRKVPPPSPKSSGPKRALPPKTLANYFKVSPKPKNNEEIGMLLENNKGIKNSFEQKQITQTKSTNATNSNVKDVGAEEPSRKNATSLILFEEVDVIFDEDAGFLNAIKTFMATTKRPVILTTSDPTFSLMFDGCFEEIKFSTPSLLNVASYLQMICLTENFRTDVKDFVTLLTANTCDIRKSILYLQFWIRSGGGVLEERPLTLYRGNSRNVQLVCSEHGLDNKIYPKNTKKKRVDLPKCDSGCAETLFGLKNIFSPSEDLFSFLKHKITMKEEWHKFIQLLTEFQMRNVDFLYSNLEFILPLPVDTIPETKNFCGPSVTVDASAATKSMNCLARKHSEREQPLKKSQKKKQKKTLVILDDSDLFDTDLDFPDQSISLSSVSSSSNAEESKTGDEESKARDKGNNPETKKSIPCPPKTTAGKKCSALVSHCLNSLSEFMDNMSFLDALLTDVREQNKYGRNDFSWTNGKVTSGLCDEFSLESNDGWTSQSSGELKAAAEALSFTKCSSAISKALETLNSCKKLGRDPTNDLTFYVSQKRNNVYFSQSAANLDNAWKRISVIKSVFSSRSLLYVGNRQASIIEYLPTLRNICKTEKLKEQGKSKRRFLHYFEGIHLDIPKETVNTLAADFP
Outline: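 HEK293T cells expressing luciferase-tagged ELG1, 2,000 per well, treated with 5-fluorouridine plus compound for 16 h at 37 C. ONE-Glo luminescence after 30 min at room temperature reports ELG1 reporter level.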

[12] = molecular target: Thyrotropin-releasing hormone receptor (Homo sapiens) (UniProt P34981); assay: qHTS for Small Molecule Agonists and Allosteric Enhancers of Human TRH Receptor: Validation Screen for Agonists (AID 493127;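 active means calcium activation more than 3 SD above the typical response in the agonist read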); conditions: TRH receptor agonist cell assay; at 2 µM; stronger effect = higher value
Sequence of Thyrotropin-releasing hormone receptor (Homo sapiens) (P34981 whole entry, looked up): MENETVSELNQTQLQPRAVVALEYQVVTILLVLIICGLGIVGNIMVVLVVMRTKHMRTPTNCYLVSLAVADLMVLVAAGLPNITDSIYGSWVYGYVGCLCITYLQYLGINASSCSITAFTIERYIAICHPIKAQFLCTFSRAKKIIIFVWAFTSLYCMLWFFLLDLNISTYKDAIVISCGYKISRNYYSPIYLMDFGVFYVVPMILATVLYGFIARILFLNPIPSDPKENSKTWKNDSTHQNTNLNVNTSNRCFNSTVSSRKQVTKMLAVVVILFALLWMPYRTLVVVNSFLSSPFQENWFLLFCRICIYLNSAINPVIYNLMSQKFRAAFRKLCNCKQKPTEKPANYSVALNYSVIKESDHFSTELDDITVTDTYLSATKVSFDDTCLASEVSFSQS
Outline: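 TRHR cells loaded with fluo-8 calcium dye; FDSS kinetic fluorescence (Ex 480/Em 530) read at 1 s/cycle after 23 nL compound addition. Agonist-mode calcium response recorded before the 10 nM TRH (EC20) addition.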

[13] = Nrf2 qHTS screen for inhibitors: Validation (AID 493153; active means well fitted inhibition curve with a large enough effect in the main read-out, with a control signal flat, not every such curve was filed as active); conditions: Potency: luciferase luminescence; viability change: measured here: cytotoxicity max response
Outline: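 A549 cells carrying ARE-firefly luciferase reporter, 5000 cells/well in 5% FBS OPTI-MEM, treated with compound over a concentration series for 18-24 h at 37 C. Luciferase luminescence gave Nrf2 activity; CellTiter-Fluor fluorescence gave viability.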

[14] = qHTS for Inhibitors of Cell Surface uPA Generation: Validation Assay (AID 493164)
Outline: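 RAW 264.7 cells (4000/well) were plated overnight, then exposed for 18 h at 37 C, 5% CO2 to compounds in a 7-point 1:5 titration (2.45 nM–38.3 uM final). Intracellular ATP was read by ATP-Lite luminescence.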

[15] = molecular target: ATP-dependent 6-phosphofructokinase (Trypanosoma brucei brucei) (UniProt O15648); assay: qHTS Assay to Find Inhibitors of T. brucei phosphofructokinase: hit validation (AID 492961);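 further: luminescence reports ADP formed as PFK phosphorylates fructose-6-phosphate with ATP; series mostly up to about 51 µM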
Sequence of ATP-dependent 6-phosphofructokinase (Trypanosoma brucei brucei) (O15648 whole entry, looked up): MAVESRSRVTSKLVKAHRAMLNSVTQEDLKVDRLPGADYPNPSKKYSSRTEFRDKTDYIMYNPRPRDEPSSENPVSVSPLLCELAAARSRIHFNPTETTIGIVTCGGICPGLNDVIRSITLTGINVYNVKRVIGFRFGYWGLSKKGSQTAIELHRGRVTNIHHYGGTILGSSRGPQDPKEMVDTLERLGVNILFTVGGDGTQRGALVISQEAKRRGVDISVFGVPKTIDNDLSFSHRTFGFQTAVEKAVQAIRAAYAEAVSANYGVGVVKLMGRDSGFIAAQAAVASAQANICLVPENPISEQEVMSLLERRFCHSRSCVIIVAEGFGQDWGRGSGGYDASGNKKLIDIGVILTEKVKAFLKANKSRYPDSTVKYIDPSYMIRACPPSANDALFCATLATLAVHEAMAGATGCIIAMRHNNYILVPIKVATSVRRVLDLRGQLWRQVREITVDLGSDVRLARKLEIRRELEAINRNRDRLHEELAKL
Outline: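 In this biochemical qHTS validation, titrated compounds were tested against 1.25 nM PFK with 0.1 mM ATP and 0.5 mM F6P. Percent activity came from controls lacking or containing enzyme.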

[16] = molecular target: ATP-dependent 6-phosphofructokinase (Trypanosoma brucei brucei) (UniProt O15648); assay: qHTS Validation Assay to Find Inhibitors of T. brucei phosphofructokinase (AID 485368)
Outline: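 Activity was read as ADP production by luminescence (ADP-Glo) after 45 min at room temperature. The enzyme was 1.25nM PFK in 0.1M TEA pH 8.0 with 0.5 mM F6P, 0.1mM ATP and 5 mM MgCl2. Compounds were titrated up to 57 uM and % activity normalized to no-enzyme and full-enzyme controls.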

[17] = molecular target: Chromobox protein homolog 1 (Homo sapiens) (UniProt P83916); assay: qHTS Validation Assay for Inhibitors of HP1-beta Chromodomain Interactions with Methylated Histone Tails (AID 488953); further: nearly all actives have a fitted effect of over 50% in size; further: potency means the concentration at half of the fitted maximal effect
Sequence of Chromobox protein homolog 1 (Homo sapiens) (P83916 whole entry, looked up): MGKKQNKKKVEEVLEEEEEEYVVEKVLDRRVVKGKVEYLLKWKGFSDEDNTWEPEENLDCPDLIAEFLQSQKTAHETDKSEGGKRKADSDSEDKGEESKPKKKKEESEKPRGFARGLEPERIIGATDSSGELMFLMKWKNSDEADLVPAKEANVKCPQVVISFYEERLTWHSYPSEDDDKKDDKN
Outline: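 HP1-beta (50 nM) preformed 30 min with biotinylated H3(1-18)K9me3 peptide (50 nM) in PBS pH 7.4, 0.01% Tween-20. Compounds added for 30 min at room temperature. Complex disruption read by AlphaScreen with streptavidin donor/nickel chelate acceptor beads (10 ug/mL each).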

[18] = Quantitative high throughput screen for delayed death inhibitors of the malarial parasite plastid, 96 hour incubation (AID 488745); further: nearly all actives have a fitted effect of over 70% in size; further: potency means the concentration at half of the fitted maximal effect
Outline: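 Luciferase-expressing P. falciparum in erythrocytes (2% hematocrit, 0.1% parasitemia) incubated with compound for 96 h at 37 C, 5% CO2, in RPMI 1640 with 0.5% Albumax. Growth inhibition read as decreased luminescence.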

## CC1=C(/C=C/C(C)=C/C=C/C(C)=C/C(=O)O)C(C)(C)CCC1
[1]
  outcome: inactive
[2]
  outcome: inactive
[3]
  Potency: inactive
[4]
  Potency: inactive
[5]
  Potency: inactive
[6]
  outcome: inactive
[7]
  Potency: inactive
[8]
  outcome: inactive
[9]
  Potency: inactive
[10]
  Potency: inactive
[11]
  outcome: inactive
[12]
  activation: 0.375% (inactive)
[13]
  Potency: inactive
  viability change: -3.39%
[14]
  outcome: inactive

## CN(C)CCN(Cc1ccccc1)c1ccccn1
[15]
  Potency: inactive

## CCN(CC)CCNC(C(=O)OCCC(C)C)c1ccccc1 (centres undefined)
[15]
  Potency: inactive

## CC(C(O)c1ccc(O)cc1)N1CCC(Cc2ccccc2)CC1 (centres undefined)
[1]
  outcome: inactive
[16]
  Potency: inactive
[2]
  outcome: inactive
[3]
  Potency: inactive
[4]
  Potency: inactive
[17]
  Potency: inactive
[5]
  Potency: inactive
[7]
  Potency: 11.2 µM (active)
[8]
  outcome: inactive
[15]
  Potency: inactive
[10]
  Potency: inactive
[12]
  activation: 5.75% (inactive)
[13]
  Potency: inactive
  viability change: -19.8%
[14]
  outcome: inactive

## CSc1ccc2c(c1)N(CCC1CCCCN1C)c1ccccc1S2 (centres undefined)
[1]
  outcome: inactive
[2]
  outcome: inactive
[3]
  Potency: inactive
[4]
  Potency: 11.2 µM (active)
[17]
  Potency: 28.2 µM (active)
[5]
  Potency: inactive
[7]
  Potency: inactive
[10]
  Potency: inactive
[11]
  outcome: inactive
[14]
  outcome: inactive

## NC(=O)NNc1ccccc1
[15]
  Potency: inactive

## CNCCC(Oc1ccc(C(F)(F)F)cc1)c1ccccc1 (centres undefined)
[1]
  outcome: inactive
[2]
  outcome: inactive
[3]
  Potency: inactive
[4]
  Potency: inactive
[5]
  Potency: inactive
[8]
  outcome: inactive
[10]
  Potency: inactive
[11]
  outcome: inactive
[12]
  activation: 22.8% (inactive)
[13]
  Potency: inactive
  viability change: 3.02%
[14]
  outcome: inactive

## CN(C)CCC=C1c2ccccc2CCc2ccccc21
[1]
  outcome: inactive
[16]
  Potency: inactive
[18]
  Potency: inactive
[2]
  outcome: inactive
[3]
  Potency: inactive
[5]
  Potency: inactive
[7]
  Potency: inactive
[10]
  Potency: inactive
[11]
  outcome: inactive
[12]
  activation: 1.31% (inactive)
[13]
  Potency: inactive
  viability change: 9.1%
[14]
  outcome: inactive

## CC[C@H]1CN2CCc3cc(OC)c(OC)cc3[C@@H]2C[C@@H]1C[C@H]1NCCc2cc(OC)c(OC)cc21
[1]
  outcome: inactive
[16]
  Potency: inactive
[18]
  Potency: 0.0928 µM (active)
[2]
  outcome: inactive
[4]
  Potency: inactive
[17]
  Potency: inactive
[5]
  Potency: inactive
[7]
  Potency: inactive
[8]
  outcome: inactive
[9]
  Potency: inactive
[14]
  outcome: inactive

## COC(=O)C1=C(C)NC(C)=C(C(=O)OC)C1c1ccccc1[N+](=O)[O-]
[1]
  outcome: inactive
[2]
  outcome: inactive
[3]
  Potency: inactive
[5]
  Potency: inactive
[6]
  outcome: inactive
[7]
  Potency: inactive
[12]
  activation: 0.938% (inactive)
[14]
  outcome: inactive

## C[C@]12CC[C@@H]3c4ccc(O)cc4CC[C@H]3[C@@H]1CCC2=O
[1]
  outcome: inactive
[16]
  Potency: inactive
[2]
  outcome: inactive
[3]
  Potency: inactive
[4]
  Potency: inactive
[17]
  Potency: inactive
[5]
  Potency: inactive
[6]
  outcome: inactive
[7]
  Potency: inactive
[8]
  outcome: inactive
[9]
  Potency: inactive
[10]
  Potency: inactive
[11]
  outcome: inactive
[12]
  activation: 0.812% (inactive)
[14]
  outcome: inactive

## CC1(C)CO[C@@H](CC(=O)O)CN1
[15]
  Potency: inactive

## NCCNCCNCCNCCN
[15]
  Potency: inactive
